About 83,000 compounds went through this panel and 20% of them were active in at least one assay; those are over-represented in the sample as a whole.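 For each line, cells grew in 96-well plates with the test compound present at a single concentration for 48 hours.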 Activity calls are given as the source filed them. Rule for the calls: active = growth percent below 10; inactive = the rest.

For the first assay, the system named is CCRF-CEM leukemia. The experiment in a line: NCI-60 one-dose screen, 48 h (100 = growth as untreated, 0 = no growth, -100 = all killed). Conditions: 10 µM unless noted.
With `CCc1oc2ccccc2c1C(=O)c1cc(I)c(O)c(I)c1`, the growth is 66.2% (inactive).
Consider `COc1cccc2nc(Nc3cccc(NC(=O)c4cc(N5CCOCC5)cc(C(F)(F)F)c4)c3)ccc12`, for which the growth was 48.9% (inactive).
Turning to `FC(F)(F)c1ccc(/C=N/Nc2nnc3n2N=C(c2ccc(Cl)cc2)CS3)cc1`, the growth was 99.4% (inactive).
Turning to `Nc1nc2ccc([C@@H]3Nc4ccc5[nH]ncc5c4[C@H]4[C@H]5CCC(C5)[C@H]43)cc2s1`, the growth is 21.2% (inactive).
On the same count and under the same terms, under `C/C=C(\C)C(C(=O)NC1CCCCC1)N(C(=O)C1CCc2cc(F)ccc2O1)c1ccc([N+](=O)[O-])cc1` (stereo not drawn) stands 97.3% (inactive); under `COc1cc(C2Nc3ccccc3S2)cc(CN2CCOCC2)c1O` (stereo not drawn), 80.1% (inactive).
`C#CCNC(=S)N/N=C(\C)c1ccccn1`: the growth is 13.4% (inactive).
For the compound `COc1cc2nccc(Oc3ccc(NC(=O)C4(C(=O)Nc5c(F)cc(F)cc5F)CC4)cc3)c2cc1Oc1ccc(N)cn1`, the growth was 70.9% (inactive).
For the compound `COc1ccc2c(c1)CCCC21C(=O)Nc2ccccc21` (stereo not drawn), the growth is 97.9% (inactive).
On the same count and under the same terms, next, `CCCCCCCCCC1=NC(C)(C)CN1C(C)(C)CO`: 82.4% (inactive); `CCN(CC)CCCC(C)Nc1cnc(C(=O)Nc2cc(C)cc3cccnc23)cn1` (stereo not drawn): 54.2% (inactive).
As for `C/C(CC(=O)NNc1ccc([N+](=O)[O-])cc1)=N\Nc1ccc([N+](=O)[O-])cc1`, the growth was 48.6% (inactive).
With `COc1ccc2c(c1)CCCC21C(=O)Nc2c(Cl)cccc21` (stereo not drawn), the growth is 60.9% (inactive).
With `CCN(CC)CCCNc1cccc2c(C)cc(OC)nc12`, the growth is 102% (inactive).
Same read-out and setting: under `Cc1nn(-c2ccc(Cl)cc2)c(=O)n1CCN1CCOCC1` stands 63.2% (inactive); under `CCN(C(=O)Nc1cccc2ccccc12)c1ccccc1`, 109% (inactive); under `CCCCCCCCCCC(C(O)c1ccccc1)N1CCCCC1` (stereo not drawn), 0.764% (active).
As to `CC1CN(CCCOC(=O)Nc2ccc(Cl)cc2)CCN1C(C)(C)C` (stereo not drawn), the growth was 90.3% (inactive).
For `Cc1ccc(/C=C/C(=N/N=C(N)N)c2ccccc2)cc1`, the growth is 25.2% (inactive).
In the case of `O=C(Nc1ccc(Br)cc1)Nc1ccccc1Cl`, the growth is 94.8% (inactive).
Same read-out and setting: under `CC1C2CCC(C2)C1COCCOCCO` (stereo not drawn) stands 112% (inactive).
In the case of `O=C1Cc2c([nH]c3ccc([N+](=O)[O-])cc23)-c2ccccc2N1`, the growth was 1.61% (active).
In the case of `CCN(CC)CCCC(C)Nc1cnc(C(=O)Nc2ccc(Cl)c3cccnc23)cn1` (stereo not drawn), the growth is 5.29% (active).
The same measure, in the same setting: next, `CC(=O)c1nn(-c2ccccc2)/c(=N\N=C\c2coc3ccc(F)cc3c2=O)s1`: 97.2% (inactive); `Cc1c(O)c(=O)n(-c2ccccc2)n1C`: 118% (inactive); `CSC(=S)N/N=C(\C)c1ccccn1`: 7.65% (active).
`CN1CCN(Cc2ccc(NC(=O)c3cncc(C#Cc4cnc5cccnn45)c3)cc2C(F)(F)F)CC1`: the growth was 5.9% (active).
With `O=C1c2ccccc2C(=O)c2c1oc1ccc3ccccc3c21`, the growth is 94.8% (inactive).
Same read-out and setting: under `CN(C)c1ccc(/C=N/Nc2nnc3n2N=C(c2ccc(Cl)cc2)CS3)cc1` stands 86.8% (inactive).
On the same count and under the same terms, under `C#CC[C@@H]1C[C@]2(C)[C@H]3CC=C4[C@H]5CC(C)(C)CC[C@]5(C(=O)NCCCCN)CC[C@@]4(C)[C@]3(C)CC[C@H]2C(C)(C)[C@H]1OC(C)=O` stands 17.9% (inactive); under `COc1ccc(C(=O)C(CN(C)C)c2ccccc2)cc1` (stereo not drawn), 12.6% (inactive).
Take `C#CC[C@@H]1C[C@]2(C)[C@H]3CC=C4[C@H]5[C@@H](C)[C@H](C)CC[C@]5(C(=O)NCCCCCCCCN)CC[C@@]4(C)[C@]3(C)CC[C@H]2C(C)(C)[C@H]1OC(C)=O`: the growth is -34.6% (active).
As to `CCCCNCC(O)c1cc2c(Cl)cc(Cl)cc2c2cc(C(F)(F)F)ccc12` (stereo not drawn), the growth is -49.6% (active).
Consider `COc1ccc(/C(=C\c2ccc3c(c2)OCO3)C(=O)Nc2nc3ccccc3s2)cc1`, for which the growth was 95.4% (inactive).
Turning to `Nc1ccc(N(O)/C=C2\C=CC=CC2=O)cc1N`, the growth was 57.6% (inactive).
On the same count and under the same terms, next, `Fc1[nH]nc2ccc([C@@H]3Nc4ccc5[nH]ncc5c4[C@H]4C5CCC(C5)[C@@H]34)cc12` (stereo partly drawn): 18% (inactive); `Cc1c(-c2ccc(-c3ccccc3F)cc2)nc2ccc(F)cc2c1C(=O)O`: 27.9% (inactive).
Consider `C=C(C)[C@@H]1CC[C@]2(C)[C@H](CC=C3[C@@H]4C[C@](C)(C(=O)N5CCN(C)CC5)CC[C@]4(C)CC[C@]32C)[C@@]1(C)CCC#N`, for which the growth is 34.1% (inactive).
Still for that read-out and setting: under `CNCc1cccc2c1OCCOCCOCCC(C)S(=O)(=O)c1ccc(cc1)-c1cnc(N)c(n1)C(=O)N2` (stereo not drawn) stands 2.12% (active).

The subject of a further assay is MOLT-4 leukemia. The assay is described as above. Conditions: 10 µM unless noted.
For `CCc1oc2ccccc2c1C(=O)c1cc(I)c(O)c(I)c1`, the growth is 32.5% (inactive).
As for `COc1cccc2nc(Nc3cccc(NC(=O)c4cc(N5CCOCC5)cc(C(F)(F)F)c4)c3)ccc12`, the growth is 35.2% (inactive).
As for `FC(F)(F)c1ccc(/C=N/Nc2nnc3n2N=C(c2ccc(Cl)cc2)CS3)cc1`, the growth is 79.5% (inactive).
Regarding `Nc1nc2ccc([C@@H]3Nc4ccc5[nH]ncc5c4[C@H]4[C@H]5CCC(C5)[C@H]43)cc2s1`, the growth is 7.02% (active).
Consider `C/C=C(\C)C(C(=O)NC1CCCCC1)N(C(=O)C1CCc2cc(F)ccc2O1)c1ccc([N+](=O)[O-])cc1` (stereo not drawn), for which the growth was 76.4% (inactive).
For `COc1cc(C2Nc3ccccc3S2)cc(CN2CCOCC2)c1O` (stereo not drawn), the growth was 25.3% (inactive).
Same read-out and setting: next, `C#CCNC(=S)N/N=C(\C)c1ccccn1`: 3.54% (active).
On the same count and under the same terms, next, `COc1cc2nccc(Oc3ccc(NC(=O)C4(C(=O)Nc5c(F)cc(F)cc5F)CC4)cc3)c2cc1Oc1ccc(N)cn1`: 38.5% (inactive); `COc1ccc2c(c1)CCCC21C(=O)Nc2ccccc21` (stereo not drawn): 76.2% (inactive).
Still for that read-out and setting: under `CCCCCCCCCC1=NC(C)(C)CN1C(C)(C)CO` stands 15.9% (inactive); under `CCN(CC)CCCC(C)Nc1cnc(C(=O)Nc2cc(C)cc3cccnc23)cn1` (stereo not drawn), 46.5% (inactive).
As for `C/C(CC(=O)NNc1ccc([N+](=O)[O-])cc1)=N\Nc1ccc([N+](=O)[O-])cc1`, the growth is 29.2% (inactive).
For `COc1ccc2c(c1)CCCC21C(=O)Nc2c(Cl)cccc21` (stereo not drawn), the growth was 52.1% (inactive).
`CCN(CC)CCCNc1cccc2c(C)cc(OC)nc12`: the growth is 78.7% (inactive).
As for `Cc1nn(-c2ccc(Cl)cc2)c(=O)n1CCN1CCOCC1`, the growth is 90.9% (inactive).
As to `CCN(C(=O)Nc1cccc2ccccc12)c1ccccc1`, the growth is 72.6% (inactive).
Consider `CCCCCCCCCCC(C(O)c1ccccc1)N1CCCCC1` (stereo not drawn), for which the growth was 6.36% (active).
For `CC1CN(CCCOC(=O)Nc2ccc(Cl)cc2)CCN1C(C)(C)C` (stereo not drawn), the growth was 103% (inactive).
As for `Cc1ccc(/C=C/C(=N/N=C(N)N)c2ccccc2)cc1`, the growth is 24% (inactive).
`O=C(Nc1ccc(Br)cc1)Nc1ccccc1Cl`: the growth is 63.9% (inactive).
On to `CC1C2CCC(C2)C1COCCOCCO` (stereo not drawn), for which the growth is 97.6% (inactive).
As for `O=C1Cc2c([nH]c3ccc([N+](=O)[O-])cc23)-c2ccccc2N1`, the growth is 2.18% (active).
For `CCN(CC)CCCC(C)Nc1cnc(C(=O)Nc2ccc(Cl)c3cccnc23)cn1` (stereo not drawn), the growth was 2.9% (active).
On the same count and under the same terms, next, `CC(=O)c1nn(-c2ccccc2)/c(=N\N=C\c2coc3ccc(F)cc3c2=O)s1`: 100% (inactive).
Turning to `Cc1c(O)c(=O)n(-c2ccccc2)n1C`, the growth is 84.2% (inactive).
Consider `CSC(=S)N/N=C(\C)c1ccccn1`, for which the growth is 0.153% (active).
For `CN1CCN(Cc2ccc(NC(=O)c3cncc(C#Cc4cnc5cccnn45)c3)cc2C(F)(F)F)CC1`, the growth is -1.76% (active).
Consider `O=C1c2ccccc2C(=O)c2c1oc1ccc3ccccc3c21`, for which the growth is 104% (inactive).
For the compound `CN(C)c1ccc(/C=N/Nc2nnc3n2N=C(c2ccc(Cl)cc2)CS3)cc1`, the growth was 66.6% (inactive).
With `C#CC[C@@H]1C[C@]2(C)[C@H]3CC=C4[C@H]5CC(C)(C)CC[C@]5(C(=O)NCCCCN)CC[C@@]4(C)[C@]3(C)CC[C@H]2C(C)(C)[C@H]1OC(C)=O`, the growth was 12.2% (inactive).
On to `COc1ccc(C(=O)C(CN(C)C)c2ccccc2)cc1` (stereo not drawn), for which the growth was 21.7% (inactive).
Take `C#CC[C@@H]1C[C@]2(C)[C@H]3CC=C4[C@H]5[C@@H](C)[C@H](C)CC[C@]5(C(=O)NCCCCCCCCN)CC[C@@]4(C)[C@]3(C)CC[C@H]2C(C)(C)[C@H]1OC(C)=O`: the growth was -19.8% (active).
Turning to `CCCCNCC(O)c1cc2c(Cl)cc(Cl)cc2c2cc(C(F)(F)F)ccc12` (stereo not drawn), the growth was -54.8% (active).
As for `COc1ccc(/C(=C\c2ccc3c(c2)OCO3)C(=O)Nc2nc3ccccc3s2)cc1`, the growth was 70.9% (inactive).
Turning to `Nc1ccc(N(O)/C=C2\C=CC=CC2=O)cc1N`, the growth was 73% (inactive).
Take `Fc1[nH]nc2ccc([C@@H]3Nc4ccc5[nH]ncc5c4[C@H]4C5CCC(C5)[C@@H]34)cc12` (stereo partly drawn): the growth is 21.2% (inactive).
On to `Cc1c(-c2ccc(-c3ccccc3F)cc2)nc2ccc(F)cc2c1C(=O)O`, for which the growth was 2.49% (active).
Take `C=C(C)[C@@H]1CC[C@]2(C)[C@H](CC=C3[C@@H]4C[C@](C)(C(=O)N5CCN(C)CC5)CC[C@]4(C)CC[C@]32C)[C@@]1(C)CCC#N`: the growth is 32.1% (inactive).
Turning to `CNCc1cccc2c1OCCOCCOCCC(C)S(=O)(=O)c1ccc(cc1)-c1cnc(N)c(n1)C(=O)N2` (stereo not drawn), the growth was 16.4% (inactive).

The values above are taken from PubChem BioAssay (NCI).
